Measured values reported in PubChem BioAssay AID485364 (National Center for Advancing Translational Sciences (NCATS), 2010).
The whole screen tested about 360,000 compounds, of which about 11,000 (3.1%) were called active. Another 4% or so got no clear call; they are omitted. The full list was thinned out, with actives kept by preference. A number with no mark means an inactive call. Calls follow the shape of the dose curve; as a rule, active = well fitted inhibition curve with a large enough effect; inconclusive = small, poorly fitted or top-dose-only effect; inactive = no such curve, though single readings can be large or run the other way.

molecular target: Schistosoma mansoni thioredoxin glutathione reductase (TGR) (UniProt Q962Y6); test: qHTS Assay for the Inhibitors of Schistosoma Mansoni Peroxiredoxins; conditions: purified TGR, DTNB reduction, TNB absorbance 405 nm; series mostly up to 114 µM; activity change, negative = inhibition: at the top concentration; also: nearly all actives have a fitted effect of over 60% in size
Method in brief: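 TGR 20 nM + NADPH 100 uM (dispensed conc.), cpd preinc 15 min RT; start with NADPH (500 uM addition) then DTNB (15 mM addition). Kinetic TNB absorbance, 405 nm filter. Four-parameter Hill fit across titration.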
% is scaled to controls: 0 for no effect and ±100 for the full control effect; potency is read from the fitted curve at half-maximal effect.

Structure (SMILES)	activity change, negative = inhibition [%]	Potency
Cc1cc(C)c(OCC(=O)N/N=C/c2ccco2)c(C)c1	3.94	–
CCN1C(=O)c2ccccc2Sc2ccc(NC(=O)Cc3ccc(OC)cc3)cc21	5.68	–
CCOC(=O)C1CCCN(C(=O)c2cncc(Br)c2)C1 (configuration not stated)	-2.66	–
Oc1cc2c(cc1CN1CCN(c3ccccc3)CC1)OCO2	–	1.58 µM (active)
CCOC(=O)C1CCN(C(=O)CSc2c3c(nc4ccc(Cl)cc24)CCCC3)CC1	-4.41	–
CCOC(=O)CSc1nc(C)c(Oc2ccc(Cl)cc2Cl)c(=O)[nH]1	0.0744	–
CCN(Cc1ccccc1)Cc1c(O)ccc2c(=O)c(-c3ccc(Cl)cc3Cl)coc12	-29.1	–
CC(=O)N1CC(C)c2scc(C)[n+]2-c2ccccc21 (configuration not stated)	–	1.58 µM (active)
CSCCC1NC2(C(=O)Nc3ccc(Cl)cc32)[C@@H]2C(=O)N(C3CCCC3)C(=O)[C@H]12 (some centres not stated)	–	31.6 µM (active)
Cc1cccc(OCC(=O)N(Cc2ccc(C(C)C)cc2)Cc2ccco2)c1C	15	–
O=C(/C=C/NCc1ccc(F)cc1)c1ccccc1	4.49	–
Cc1ccc(S(=O)(=O)n2cnc3ccccc32)c(C)c1	-18.3	–
C#CC(C)(CC)NC(=O)Cn1nnc(-c2ccc(OCc3c(F)cccc3Cl)cc2)n1 (configuration not stated)	-0.75	–
Cc1ccc(Cl)cc1NC(=O)Cc1ccc(-n2c(C)nc3cccnc32)cc1	-13.5	–
CCOC(=O)c1cc(C)nc(S(C)(=O)=O)c1C#N	–	35.5 µM (active)
O=C(CNC(=O)c1ccccc1)NCC(=O)OCC(=O)c1ccccc1	14.6	–
CC(=O)Nc1ccc(S(=O)(=O)N2CCn3cccc3C2C)cc1 (configuration not stated)	–	44.7 µM (active)
COc1ccc(Cl)cc1S(=O)(=O)N1CCN(CC(=O)C(C)(C)C)CC1	-27.4	–
COCCCN1C(=O)C(=O)/C(=C(/O)c2ccc(S(=O)(=O)N3CCOCC3)cc2)C1c1ccc(F)cc1 (configuration not stated)	5.3	–
O=C(NCc1ccc2c(c1)CCN2C(=O)c1ccccc1)Nc1cc(F)ccc1F	-1.99	–
Cc1ccc(NS(=O)(=O)c2ccc(-c3ccc(=O)[nH]n3)o2)c(C)c1	-1.72	–
COc1ccccc1NC(=O)CN1C(=O)c2ccccc2Sc2ccc(C(=O)N3CCCC3)cc21	3.29	–
O=C(Cc1ccccc1)Nc1cccc(C(=O)N/N=C/c2ccco2)c1	2.24	–

Structure (SMILES)	activity change, negative = inhibition [%]	Potency
Cc1cc(N2CCOCC2)nc2ccc(NC(=S)N3CCN(Cc4ccccc4)CC3)cc12	0.208	–
CCC(C)c1ccc(O)c(/C=N/O)c1 (configuration not stated)	-0.3	–
C/C(=N\Nc1ncc(Cl)cc1Cl)c1ccc(S(=O)(=O)NCc2ccco2)cc1	-7.19	–
COc1ccc(OC)c(CCNC(=O)CCCn2c(=O)c3cccn3c3cccnc32)c1	1.8	–
CCc1ccccc1N1CC(c2nc3ccccc3n2CCCCOc2ccccc2)CC1=O (configuration not stated)	5.87	–
CC(C)NC(=O)C1CCC(Cn2c(=O)c3sccc3n(Cc3ccc(F)cc3)c2=O)CC1 (configuration not stated)	2.15	–
Cc1cc(C)cc(OCC(=O)Nc2c(C(=O)c3ccccc3)oc3ccccc23)c1	-3.12	–
CN(Cc1ccccc1)C(=O)c1cn(C)c2ccc(S(=O)(=O)N3CCCCC3)cc2c1=O	-7.29	–
Cc1cccc(NC(=O)c2ccc(F)c(S(=O)(=O)N(C)C3CCCCC3)c2)c1	2.07	–
CN1C(=O)CC(N2CCN(c3ccccn3)CC2)C1=O (configuration not stated)	1.89	–
COc1cc(C(=O)NCC(c2ccc(Cl)cc2)N2CCOCC2)cc(OC)c1OC (configuration not stated)	-1.49	–
O=C(CSc1ccc(-c2ccc(F)cc2)nn1)Nc1ccc2c(c1)OCCO2	7.31	–
Cc1ccc(NS(=O)(=O)c2ccc3c(c2)n(C)c(=O)c(=O)n3C)c(C)c1	4.57	–
O=C(CSc1nnc(-c2ccccc2F)o1)Nc1cccc(C(F)(F)F)c1	1.64	–
CCOc1ccc(CNCCSc2nnnn2C)cc1	5.3	–
CCOC(=O)c1ccc(NC(=O)c2nc(SCc3ccc(F)cc3)ncc2Cl)cc1	6.67	–
Cc1c(C(=O)N2CCCC2)oc2c1-c1nn(CC(=O)NCc3ccc(OC(C)C)cc3)cc1CC2	-10.3	–
Cc1nc2ccccc2c(=O)n1-c1ccc(Cl)cc1Cl	-34.9	–
O=C(CN1C(=O)CCn2nc(-c3ccccc3)cc21)NCc1ccccc1	10.6	–
CCN(CC(=O)Nc1cccc(S(=O)(=O)N2CCCCC2)c1)Cc1ccccc1	8.89	–
CCC(Sc1nnc(-c2ccc(OC)cc2)c(-c2ccc(OC)cc2)n1)C(=O)NC1CCCCC1 (configuration not stated)	-0.319	–
Cc1sc2ncn(CC(=O)N3CCN(c4ccc(F)cc4)CC3)c(=O)c2c1S(=O)(=O)N1CCN(c2ncccn2)CC1	-0.836	–
CCOc1ccccc1C(=O)NCC(c1ccc(N(C)C)cc1)N1CCCC1 (configuration not stated)	-0.18	–

Structure (SMILES)	activity change, negative = inhibition [%]	Potency
CCOC(=O)CN(C)Cc1c[nH]c2ccccc12	–	35.5 µM (active)
COc1ccccc1CNS(=O)(=O)c1cc(Br)cc2c1N(C(C)=O)C(C)C2 (configuration not stated)	-2.24	–
Cc1ccc2sc(N(CCN(C)C)C(=O)/C=C/c3cccs3)nc2c1C	2.08	–
COc1ccc2c(c1OC)C(=O)OC2c1c(O)nc(SC)n(-c2ccccc2)c1=O (configuration not stated)	–	7.94 µM (active)
COc1cccc(C2C(C(=O)Nc3ccc(C)cc3C)=C(C)Nc3c(C(=O)Nc4ccccc4)cnn32)c1 (configuration not stated)	-6.99	–
COc1ccc(OC)c(CNC(=O)Cn2nc(C)c3c(C)n(-c4ccccc4)nc3c2=O)c1	-0.771	–
CCOC(=O)c1sc(NC(=O)/C=C/c2ccc(C(C)C)cc2)c(C(=O)OCC)c1C	0.526	–
C[C@@]12C(=O)N(c3cccc(Br)c3)C(=O)N1[C@H](c1ccc(Cl)cc1)[C@@H]1C(=O)N(C3CCCCC3)C(=O)[C@@H]12	-24.8	–
CC(=O)OC1=C(C(C)=O)N(Cc2ccccc2)S(=O)(=O)c2ccccc21	-20.4	–
COc1ccc(-c2cc(C(F)(F)F)nc(SCC(=O)N(C)Cc3ccccc3)n2)cc1OC	-0.774	–
COc1ccc(CNC(=O)CSc2n[nH]c(-c3ccc(F)cc3)n2)cc1	2.87	–
CCOc1ccccc1CNC(=O)Nc1cn(CC(C)C)c(=O)c2ccccc12	-7.64	–
CCc1cc(CNC(=O)CC2C(=O)NCCN2Cc2ccccc2C(F)(F)F)on1 (configuration not stated)	–	35.5 µM (active)
Cc1ccccc1-n1nc(C)c2c1N=C1C(Cl)=CC(Cl)=CN1C2c1ccc(C(=O)O)cc1 (configuration not stated)	–	35.5 µM (active)
O=[N+]([O-])c1cc(S(=O)(=O)CCCN2CCOCC2)ccc1F	–	7.08 µM (active)
COc1ccccc1OCC(=O)OCc1cc(-c2ccco2)on1	–	56.2 µM (active)
CCN(Cc1ccccc1)C(=O)c1cn(-c2cccc(OC)c2)c(=O)c2ccccc12	-14.9	–
O=C(CSc1nc(-c2cccc(F)c2)[nH]c1-c1ccccc1)Nc1ccc2c(c1)OCO2	3.36	–
COc1ccc(Cn2c(C(=O)O)c(CNCc3cccc(OC)c3)c3ccc(C)cc32)cc1	3.42	–
CC1CCN(c2nc3ccc(C(=O)N4CCN(c5ccccc5)CC4)cc3s2)CC1	2.12	–
COc1ccc(COCC(O)CN2CCC(C(N)=O)CC2)cc1 (configuration not stated)	8.49	–
CCN(CC(=O)Nc1cccc(S(N)(=O)=O)c1)Cc1nc2ccccc2c(=O)[nH]1	2.33	–
Cc1ccc(C2C=C(c3ccc(Cl)cc3)Nc3nc(NC(=O)CCC(=O)O)nn32)cc1 (configuration not stated)	–	17.8 µM (active)

Structure (SMILES)	activity change, negative = inhibition [%]	Potency
Cc1ccc(C(=O)NC(=S)NCc2cccnc2)cc1	-28.6	–
COC(=O)c1sccc1NC(=O)CCC1CCCC1	0.189	–
CCOc1[nH]n(-c2ccc(Cl)cc2)c(=O)c1C=Nc1ccc(O)cc1	4.95	–
CSc1nnc(NC(=O)c2nc(S(=O)(=O)Cc3ccc(C)cc3)ncc2Cl)s1	–	3.16 µM (active)
COc1cccc2c1CCC(NC(C)=O)C2=O (configuration not stated)	-13.1	–
Clc1ccc(CSc2nnc3c(n2)[nH]c2ccccc23)cc1	10.3	–
COc1cccc(Nc2nc3ccccc3c3nncn23)c1	1.24	–
CCOC(=O)C(=CNc1cccc(C)n1)C(=O)OCC	6.03	–
CCCS(=O)(=O)c1ncc(Cl)c(C(=O)Nc2scc(-c3ccccc3)c2C(=O)OCC)n1	–	2 µM (active)
Cc1cc(C)c([N+](=O)[O-])cc1-c1ccc(/C=N/NC(=O)c2nonc2N)o1	-22.4	–
COc1ccc(NC(=O)c2sc3nc(-c4cc5cccc(OC)c5oc4=O)[nH]c(=O)c3c2C)cc1	0.376	–
CCCn1ccc2c(OCC(=O)NCc3ccc(F)cc3)cccc2c1=O	10.9	–
CCCN1CCN(CCCNC(=O)Cn2nc(CC)n3c(cc4occc43)c2=O)CC1	-11.9	–
O=C(CCCn1c(=O)c2cccn2c2cccnc21)NCc1ccc(F)cc1	5.29	–
C=CCSc1nnc(N2C(=O)C(O)=C(C(=O)c3ccco3)C2c2ccc(F)cc2)s1 (configuration not stated)	–	14.1 µM (active)
COc1ccc(C=C(C#N)C#N)c(CSc2ccccn2)c1	–	1 µM (active)
CC1Cc2cc(/C(O)=C3\C(=O)C(=O)N(CCN4CCOCC4)C3c3ccccc3F)ccc2O1 (configuration not stated)	-26.7	–
CCc1ccc(-n2nc(C)c3c(C)cc(=O)n(CC(=O)Nc4ccc(F)cc4C)c32)cc1	-0.967	–
COc1ccccc1Nc1nc(N)nc(N)c1S(=O)(=O)c1ccccc1	4.24	–
Nc1c(N(Cc2ccco2)C(=O)c2cccc(F)c2)c(=O)[nH]c(=O)n1Cc1ccccc1	-25	–
CCOC(=O)N1CCN(CC(=O)n2c(C)c(C)c3ccccc32)CC1	-20.4	–
Cc1occc1C(=O)N1CCCc2ccccc21	–	44.7 µM (active)
COc1ccc(N2C(=O)C3C(C2=O)C(C(=O)c2ccccc2)N2CCCC32)cc1 (configuration not stated)	–	22.4 µM (active)
